# High-throughput results deposited in PubChem by National Center for Advancing Translational Sciences (NCATS).
# Tb PFK block: qHTS Assay to Find Inhibitors of T. brucei phosphofructokinase | T. brucei PFK, ADP-Glo luminescence | ATP-dependent 6-phosphofructokinase (Trypanosoma brucei brucei), O15648 | hit rate 0.17% among 330,000 | Potency, µM (top dose mostly 57.5 µM), hits mostly inhibitors; note: nearly all actives have a fitted effect of over 60% in size
#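 1.25 nM PFK with 0.5 mM F6P and 0.1 mM ATP in 0.1 M TEA pH 8.0, 5 mM MgCl2, incubated 45 min at room temperature; ADP measured by ADP-Glo luminescence; compounds titrated up to 57 uM.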
# WRN helicase inh: qHTS for Inhibitors of WRN Helicase; WRN helicase unwinding, fluorescent forked duplex, kinetic; Potency, µM (highest dose often 114 µM), actives largely listed as inhibitors; hit rate 0.46% among 360,000; note: nearly all actives have a fitted effect of over 55% in size
# Target sequence (Q14191 whole entry, looked up): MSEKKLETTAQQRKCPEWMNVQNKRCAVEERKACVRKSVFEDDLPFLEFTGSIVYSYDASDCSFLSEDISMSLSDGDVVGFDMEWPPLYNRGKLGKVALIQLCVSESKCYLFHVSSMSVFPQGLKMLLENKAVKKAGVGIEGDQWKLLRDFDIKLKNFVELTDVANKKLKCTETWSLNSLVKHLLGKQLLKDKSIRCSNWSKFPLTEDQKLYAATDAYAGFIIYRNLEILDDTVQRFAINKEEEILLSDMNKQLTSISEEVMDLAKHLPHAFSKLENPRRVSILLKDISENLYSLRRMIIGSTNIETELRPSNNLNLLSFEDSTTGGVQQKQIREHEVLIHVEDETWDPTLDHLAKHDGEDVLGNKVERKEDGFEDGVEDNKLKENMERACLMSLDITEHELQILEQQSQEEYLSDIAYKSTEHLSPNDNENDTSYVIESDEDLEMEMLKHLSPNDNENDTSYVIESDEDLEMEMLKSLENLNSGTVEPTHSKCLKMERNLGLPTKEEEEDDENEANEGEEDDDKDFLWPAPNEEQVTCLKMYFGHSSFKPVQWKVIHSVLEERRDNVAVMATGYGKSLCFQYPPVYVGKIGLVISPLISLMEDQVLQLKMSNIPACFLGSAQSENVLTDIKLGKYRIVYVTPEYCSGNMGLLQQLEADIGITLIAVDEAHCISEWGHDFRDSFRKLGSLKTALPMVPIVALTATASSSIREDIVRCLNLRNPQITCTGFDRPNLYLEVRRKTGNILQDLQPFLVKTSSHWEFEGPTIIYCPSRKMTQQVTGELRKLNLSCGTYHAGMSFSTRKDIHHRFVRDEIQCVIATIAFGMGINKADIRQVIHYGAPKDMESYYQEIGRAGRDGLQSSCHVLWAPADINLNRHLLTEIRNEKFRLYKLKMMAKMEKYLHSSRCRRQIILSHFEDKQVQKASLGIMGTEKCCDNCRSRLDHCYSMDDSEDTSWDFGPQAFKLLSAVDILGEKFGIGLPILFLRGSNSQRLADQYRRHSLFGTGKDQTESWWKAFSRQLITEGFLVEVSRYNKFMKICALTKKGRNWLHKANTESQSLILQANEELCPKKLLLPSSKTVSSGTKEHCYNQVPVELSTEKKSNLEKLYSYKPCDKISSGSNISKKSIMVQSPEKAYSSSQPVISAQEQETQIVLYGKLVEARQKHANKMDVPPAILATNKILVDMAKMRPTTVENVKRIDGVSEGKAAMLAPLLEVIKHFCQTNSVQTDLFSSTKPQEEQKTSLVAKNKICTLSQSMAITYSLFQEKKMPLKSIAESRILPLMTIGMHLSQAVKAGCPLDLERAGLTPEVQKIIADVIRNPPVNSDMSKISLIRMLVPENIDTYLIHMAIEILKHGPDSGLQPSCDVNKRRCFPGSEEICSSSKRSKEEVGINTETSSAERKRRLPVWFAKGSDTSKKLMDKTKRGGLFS
#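 Fluorescence dequenching readout, ex 525 nm/em 598 nm, kinetic mode: forked duplex DNA (100 nM final) with adjacent fluorophore and quencher unwound by WRN (20 nM final) with 2 mM ATP. Compound preincubation 15 min, room temperature.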
# Tb PGK inh: qHTS Assay to Find Inhibitors of Phosphoglycerate Kinase. Phosphoglycerate kinase, glycosomal (Trypanosoma brucei brucei), P07378. hit rate 0.043% among 380,000. Potency, µM (series often up to 57.5 µM), hits mostly inhibitors. PGK/GAPDH coupled, Kinase-Glo luminescence, 60 min; note: nearly all actives have a fitted effect of over 60% in size
#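 Luminescent ATP detection (Kinase-Glo Plus) follows a 60-minute room-temperature incubation, with wells lacking PGK as controls. Buffer: 100 mM TEA (pH 7.6), 5 mM MgCl2, 0.01% Tween-20. Coupling enzyme GAPDH (100 nM final) supplies unstable 1,3-BPG in-well.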
# FEN1 inh: qHTS Assay for the Inhibitors of Human Flap endonuclease 1 (FEN1) | P39748 | Recombinant FEN1 flap cleavage, fluorescence, 15 min | Potency, µM (doses to about 114 µM), most hits filed as inhibitors | hit rate 0.35% among 390,000 | AID 588795, 2011; note: nearly all actives have a fitted effect of over 65% in size
#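 FEN1 at 10 nM, compound pretreatment for 15 min (room temperature), 50 nM final substrate to initiate; endpoint reads at 0 and 15 min; DMSO-only plates used as vehicle background.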
# PI5P4K alpha inh: qHTS for Inhibitors of phosphatidylinositol 5-phosphate 4-kinase (PI5P4K); max response, %; AID 652105, 2013; PI5P4Kalpha enzyme, ADP-Glo luminescence, 60 min; hits give low values; hit rate 1.2% among 330,000; Phosphatidylinositol 5-phosphate 4-kinase type-2 alpha (Homo sapiens), P48426; active = max response of -50% or lower; inconclusive = between -30% and -50%; inactive = -30% or higher; note: value at the top dose of about 77 µM
#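 Reactions run in 0.038 M HEPES pH 7.4, 0.28 mM EGTA, 0.1% CHAPS and 5% DMSO, with PI5P4Kalpha, substrate, compound and 5 microM ATP final, one hour at room temperature. Readout is ADP-Glo luminescence.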
# TDP1 inh: qHTS Assay for Inhibitors of Tyrosyl-DNA Phosphodiesterase (TDP1); AID 485290, 2010; Tyrosyl-DNA phosphodiesterase 1 (Homo sapiens), Q9NUW8; hit rate 0.28% among 350,000; Potency, µM (doses to about 130 µM), actives largely listed as inhibitors; recombinant TDP1, AlphaScreen DNA substrate cleavage; note: nearly all actives have a fitted effect of over 40% in size
#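 Tdp1 1 nM final; 15 min RT w/ cpd; substrate 15 nM, 5 min; beads 10 ug/ml, 10 min; AlphaScreen read. Neg ctrl: no enzyme.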
# A number is an active result; - = inactive; ? = inconclusive; . = no result given; ! = a repeat was not active; [ ] = remark or other dose. The list is not random: actives were taken first. Their share in the collection is about 1.5%. Unless noted, calls come from the whole dose curve; as a rule, active = well fitted curve in the direction sought with a large enough effect; inconclusive = small, poorly fitted or top-dose-only effect, or another doubt; inactive = no such curve, though single readings can be large; an effect the other way counts as inactive or inconclusive.
SMILES,Tb PFK block,WRN helicase inh,Tb PGK inh,FEN1 inh,PI5P4K alpha inh,TDP1 inh
C[n+]1ccnc2ccccc21,.,.,.,-,.,.
Cc1cc(=O)[nH]c(Nc2cccc(Cl)c2C)n1,-,-,-,-,-,.
C[C@H]1CN([C@@H](C)CO)C(=O)c2cc(C#CCC3CCCC3)cnc2O[C@@H]1CN(C)C(=O)CC1CC1,.,-,-,.,-,.
Cc1ccc(/C(=N/Nc2nc3ccccc3s2)C2=C(O)c3ccccc3C2=O)cc1,-,-,-,-,-81,-
CC(=O)OCCn1c2nc(=O)[nH]c(=O)c-2nc2cc(C)c(C)cc21,-,-,-,-,-,3.55µM
O=c1[nH]c(/C=C\c2cccnc2)c([N+](=O)[O-])c(=O)[nH]1,-,-,-,-,?,-
COc1ccc(/C=C2\C=Cc3ccccc32)cc1,.,.,.,-,.,.
Cc1cc(N2CCOCC2)ccc1/C=C1/SC(=O)NC1=O,-,?,-,-,-,-
CC(C)[C@H](NC(=O)[C@@H](Cc1c[nH]c2ccccc12)NC(=O)[C@H](Cc1ccc(O)cc1)NC(=O)[C@@H](N)CC(=O)O)C(=O)N[C@H](Cc1c[nH]c2ccccc12)C(=O)N[C@H](Cc1c[nH]c2ccccc12)C(=O)N[C@@H](CCCCN)C(N)=O,.,.,.,.,.,-
N#CNc1nc(O)cc(=O)[nH]1,-,-,28µM,?,-78,-
Cc1ccc(S(=O)(=O)Nc2ccc(Br)cc2C(NCC(=O)O)c2ccccc2)cc1 (centres undefined),-,-,-,-,-,-
O=C(Nc1nc(-c2ccc3c(c2)OCCO3)cs1)C1CC(=O)N(c2ccc3c(c2)OCCO3)C1 (centres undefined),.,.,.,-,.,-
Cc1ccc(/C=C(\C#N)C(=O)Nc2ccc(Br)cc2)o1,.,.,.,-,.,-[12.3 µM]
CC(=O)Nc1cc(-c2cccc(C(=O)NCCN(C)C)c2)cn2c(-c3cccc(C(F)(F)F)c3)cnc12,.,79µM,.,.,?,.
O=C(O)CSc1ncnc2scc(-c3ccc(Br)cc3)c12,-,-,-,-,-66,.
O=C(O)c1cccc(NC(=S)N/N=C/c2ccccc2OCc2ccc(Br)cc2)c1,-,-[11.6 µM],-,-,-65,-
C=CCOC(=O)c1[nH]c2c(c1C)C(=O)CC(c1ccco1)C2 (centres undefined),?,?,-,-,-60.5,.
Cc1ccc(S(=O)(=O)OCC(=O)Nc2ccc(C(=O)O)c(O)c2)cc1,.,?,?,28µM,-,.
Cc1cc(/C=C2\C=Cc3ccccc32)ccc1N(C)C,.,.,.,-,.,.
O=C(CSc1nnc(NC(=O)Cc2ccccc2)s1)NCc1ccco1,-,-,-,-,-,-
COc1cc(CC(=O)O)ccc1O,-,-,-,-,-,-
O=C(NN=C1c2ccccc2-c2ccccc21)c1ccccc1,?,-,-,-,-,20µM
O=c1[nH]c2c(-c3nc(-c4ccc(Cl)cc4)cs3)c(O)cn2c2ccccc12,.,.,.,-,.,.
COc1ccccc1/C=C/C=N/NC(=O)c1cc(-c2ccco2)[nH]n1,-,-,-,-,-72,-
NS(=O)(=O)c1ccc(NCCCn2ccnc2)c([N+](=O)[O-])c1,-,-,-,-,-,-
SMILES,Tb PFK block,WRN helicase inh,Tb PGK inh,FEN1 inh,PI5P4K alpha inh,TDP1 inh
O=c1cc(CCl)nc2sc3ccccc3n12,-,-[11.6 µM],-,-,-,50.1µM
COc1cc2c(NC3CCN(C)CC3)nc(N3CCCN(C)CC3)nc2cc1OCCOCCN1CCCC1,.,.,.,20µM,.,.
O=C(O)c1cccs1,.,.,.,-,.,.
C=CCN1c2ccccc2[C@]23C[C@@H](C(=O)OC)N(C(=O)COCc4ccccc4)C2=NC(C(=O)OC)=C(C(=O)OC)[C@H]13,.,.,.,.,.,-[21 µM]
Cc1c(Cl)cccc1Nc1n[nH]c(=S)s1,.,-,-,-,-88,.
CCCN(S(=O)(=O)c1ccccc1F)S(=O)(=O)c1ccccc1Br,-,-,-,-,-,89µM
COc1ccccc1NC(=O)Nc1ccnn1C1CCN(C(=O)c2cscn2)CC1,-,-,-,45µM,-,-
O=c1[nH]c(/C=C/c2cccnc2)c([N+](=O)[O-])c(=O)[nH]1,-,-,-,-,-65,-
CCCCCCCCCC[n+]1ccc(/C=C/c2ccc(N(C)C)cc2)c2ccccc21,.,.,.,79µM,.,.
O=C(Nc1nc2nccc(-c3ccccc3)n2n1)c1ccc(F)cc1,-,-,-,-,-,-
Cc1cc(/C=C2\SC(=S)NC2=O)c(C)[nH]1,-,-[11.6 µM],-,-,-76.6,-
CCCCCn1c(=O)[nH]c2cc(C(=O)N3CCN(c4cccc(Cl)c4)CC3)ccc2c1=O,.,.,-,-,.,-
Cc1cccc(NC(=O)c2sc3nc(N)c(C#N)cc3c2N)c1,-,-,-,-,-51,-
COC(=O)/C=C1\SC(=NC(=O)c2ccc(-c3ccccc3)cc2)NC1=O,-,-[11.6 µM],-,-,-63.1,-
CSc1nc(SCC(N)=O)c2c3c(sc2n1)CN(C)CC3,-,?,-,50µM,-,-
O=C(NC1CCCCC1)c1cc(-c2ccccn2)nc2ccccc12,-,-,-,-,-,-
O=C(O)c1ccc2c(=O)n3c(nc2c1)/C(=C/c1ccc(F)cc1)CC3,-,-,-,-,-,.
O=C(NCc1nnc(-c2nc3ccccc3[nH]2)o1)C1CCCCC1,.,.,.,.,.,-
Cc1ccn2c(=S)[nH]nc2c1,.,-,-,.,-78,.
O=c1[nH]c(/C=C/c2ccc(Cl)cc2Cl)c([N+](=O)[O-])c(=O)[nH]1,-,-,-,-,-78,.
C1CCCC1,.,.,.,.,.,-
CC1=NN(c2ccc(C)cc2)C(=O)/C1=C\C=C\c1ccccc1,-,-[11.6 µM],-,-,-,-
CCOC(=O)C(=CNNc1cccc(Cl)c1)C(=O)OCC,-,50µM,-,-,-,-
CN(C)c1ccc2c(-c3ccccc3)c3ccc(=[N+](C)C)cc-3oc2c1,.,.,.,.,.,-
O=C(N/N=C/c1ccc2c(c1)OCO2)c1cccnc1,-,-,-,-,-,-
SMILES,Tb PFK block,WRN helicase inh,Tb PGK inh,FEN1 inh,PI5P4K alpha inh,TDP1 inh
O=C(Nc1nc2nccc(-c3ccccc3)n2n1)c1ccccc1,-,-,-,-,-,79µM
Cc1cc2c(s1)c1cnn(Cc3ccc(C(C)C)cc3)c(=O)c1n2C,.,.,.,.,.,-
COc1cc(OC)c(NC(=O)C2=C(C)C(=O)OC23CCCCCC3)cc1Cl,.,.,-,-,.,-
CC(=O)OCCCNc1cc(SCc2ccco2)c2nonc2c1[N+](=O)[O-],?,22.4µM,-,56.2µM,-50.7,-
CN(C)c1ccc(C=c2c3ccccc3n3c2c2ccccc2[n+]3C)cc1,.,10µM,-,32µM,-75,.
CC(=O)Nc1ccc(OCc2cccc(C3Nc4ccccc4C(=O)N3Cc3ccco3)c2)cc1 (centres undefined),.,.,.,.,.,-
CN(C)c1ccc(C=c2c3cc(O)ccc3n3c2cc(-c2ccccc2)[n+]3C)cc1,.,18µM,-,7.9µM,-54,.
